Laboratory results from PubChem BioAssay AID602127 (Broad Institute, 2011).
Potency and affinity values are given separately. Active and inactive are the calls of the source.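 The calls were made as follows: active = every repeat test judged active, meaning a falling signal with potency within twice the top valid dose; inconclusive = repeat tests disagree on the call; inactive = every repeat test inactive, including signal moving upward.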

These compounds were tested against Cyclin-dependent kinase 2 (Homo sapiens) (UniProt P24941) (assay: inhibition of human CDK2/cyclin A – biochemical, cherry-picked samples, selectivity assay for Dyrk1A inhibitor project, dose response (AID 602127)). Conditions: ADP-Glo luminescence, 60 min; series mostly up to 10 µM; activity change, negative = inhibition: at the top concentration.

Activity change, negative = inhibition, inactive:
Cc1occc1CNc1ncnc2ccc(-c3ccc4c(c3)OCO4)cc12 -0.879%
CSCC(=O)Nc1nc(-c2ccc3c(c2)OCCO3)cs1 -13.3%
COc1cccc(Nc2nc(NCCO)c3ccccc3n2)c1 -5.17%
c1cc(-c2ccc3c(c2)OCO3)nc(Nc2ccc3c(c2)OCO3)n1 -2.14%
Cc1nc(CNc2ncnc3ccc(-c4ccoc4)cc23)cs1 1.03%
CCN1CCN(Cc2ccc(NC(=O)c3ccc(C)c(NC(=O)N4CCNC4=O)c3)cc2C(F)(F)F)CC1 -7.15%
Clc1ccc(CNc2nccc(-c3ccc4c(c3)OCO4)n2)cc1Cl 2.91%
O=C(COc1ccccc1)Nc1cccc(-c2cn3cccnc3n2)c1 -14.9%
Fc1c(-c2ccc3ncnc(NCc4cccs4)c3c2)ccc2c1OCO2 -2%
COc1cccc(Nc2nc(-c3ccc(O)cc3)cs2)c1 -12.6%
COc1cccc(Nc2ncnc3sc(C)cc23)c1 -4.69%
c1nc(NCC2CCCO2)c2cc(-c3ccc4c(c3)OCO4)ccc2n1 (stereo unspecified) 9.32%
c1nc(NCC2CCCOC2)c2cc(-c3ccc4c(c3)OCO4)ccc2n1 (stereo unspecified) -7.3%
CN(C)c1ccc(-c2nccc(NCc3cccs3)n2)cc1 1.17%
O=C(NCc1ccco1)c1sc2ccccc2c1Cl 2.35%
CC(=O)Nc1ccc(Nc2cc(C)nc3c(-c4ccccc4)cnn23)cc1 -11.3%
c1nc(NCC2CCCC2)c2cc(-c3ccc4c(c3)OCO4)ccc2n1 7.36%
Cc1nc(NC(=O)c2ccccc2)sc1-c1csc(N)n1 -8.19%
Clc1cc(Cl)cc(CNc2cc(-c3ccc4c(c3)OCO4)ncn2)c1 -6.93%
c1cncc(CNc2ccnc(-c3ccc4cn[nH]c4c3)n2)c1 2.85%
O=C(O)COc1ccc(/C=C/c2nc3ccc([N+](=O)[O-])cc3s2)cc1 7.07%
Cc1nc(N)sc1-c1csc(Nc2ccccc2)n1 -2.75%
O=c1cc(-c2ccccc2Cl)oc2c(NS(=O)(=O)c3ccccc3C(F)(F)F)ccc(O)c12 -8.7%
COc1ccc(C(=O)c2sc(Nc3ccccc3F)nc2N)cc1 10%
Cc1csc(CN(C)c2ncnc3ccc(-c4ccc5c(c4)OCO5)cc23)n1 2.04%
O=C(Nc1nc2c(s1)CCCC2)c1ccc(N2C(=O)CCC2=O)cc1 -13.2%
Clc1ccc(CNc2nccc(-c3ccc4[nH]ncc4c3)n2)cc1Cl -6.13%
Clc1cc(Cl)cc(CNc2ncncc2-c2ccc3c(c2)OCO3)c1 6.67%
Cc1noc(NS(=O)(=O)c2ccc(NC(=O)c3oc4ccc(Cl)cc4c3C)cc2)c1C -14.5%
Clc1ccccc1-c1ccc2ncnc(NCc3ccc4c(c3)OCO4)c2c1 -0.839%

outcome, inactive:
CCOC(=O)c1ccc(-c2ccc3ncnc(NCc4ccc(C)o4)c3c2)o1
